In the library only some 7.4% were active in any assay of this set; here they are far more common.
ELG1 genotoxic = genotoxicity induction in ELG1-luciferase HEK293T cells; HEK293T ELG1-luciferase reporter, luminescence, 16 h; Potency, µM (titrated, usually from 46 µM), for inactives: at the top dose activity change, positive = activation, actives largely listed as activators; 1.3% of 330,000 active; AID 504466; further: % of control where 0% means no effect; nearly all actives have a fitted effect of over 60% in size
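HEK293T cells expressing luciferase-tagged ELG1 were exposed to compound or DMSO vehicle for 16 hr at 37 °C and 5% CO2. Luciferase activity was then measured with ONE-Glo after 30 min at room temperature.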
SMN2 splice up = increases expression of the SMN2 splice variant. HEK293 SMN2-luciferase splicing reporter, luminescence, 30-36 h. Potency, µM (highest dose often 46.1 µM), without a hit: at the top dose activity change, positive = activation, actives largely listed as activators. 2.8% of 210,000 active. AID 1458; further: % of control where 0% means no effect; nearly all actives have a fitted effect of over 55% in size
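qHTS luciferase splicing reporter: luminescence rises when SMN2 exon 7 is included in transfected HEK293 cells. Compound exposure lasted 30-36 h at 37C, with 4.5 mM final sodium butyrate as control, followed by a ONE-Glo read.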
Rab9 prom act = activates the Rab9 promoter; Huh7 Rab9 promoter-luciferase reporter, luminescence, 24 h; AID 485297; Potency, µM (series often up to 9.22 µM), inactives show at the highest dose activation, negative = inhibition, actives largely listed as activators; 2.8% of 320,000 active; further: % of control where 0% means no effect; nearly all actives have a fitted effect of over 60% in size
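Steps: seed 1500 Huh7 Rab9-luc cells per well, rest 2 h at 37 °C; add compound in DMSO; incubate 24 h; add luciferase reagent, 10 min ambient; read luminescence.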
NPC1 prom act = NPC1 promoter activation | Huh7 NPC1 promoter luciferase reporter, 24 h | Potency, µM (highest dose often 9.22 µM), inactives show at the highest dose activation, most hits filed as activators | 2.4% of 320,000 active; further: % of control where 0% means no effect; nearly all actives have a fitted effect of over 60% in size
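Huh7 cells stably carrying NPC1 promoter–luciferase, plated in Opti-MEM with 10% FBS for 2 h, were exposed to compound in DMSO for 24 h at 37 °C; luciferase reagent was added for 10 min and luminescence read.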
FLuc modulator = counter-screen for miR-21 project: firefly luciferase inhibitors or activators. purified FLuc, Km substrates, luminescence inhibition. Potency, µM (top dose mostly 57.5 µM), for the others: at the highest dose activity change, negative = inhibition, actives largely listed as inhibitors. AID 588342. 6.9% of 360,000 active;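 further: plate controls were vehicle for no effect and reference inhibitor for full effect; nearly all actives have a fitted effect of over 55% in size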
Target sequence (P08659 whole entry, looked up): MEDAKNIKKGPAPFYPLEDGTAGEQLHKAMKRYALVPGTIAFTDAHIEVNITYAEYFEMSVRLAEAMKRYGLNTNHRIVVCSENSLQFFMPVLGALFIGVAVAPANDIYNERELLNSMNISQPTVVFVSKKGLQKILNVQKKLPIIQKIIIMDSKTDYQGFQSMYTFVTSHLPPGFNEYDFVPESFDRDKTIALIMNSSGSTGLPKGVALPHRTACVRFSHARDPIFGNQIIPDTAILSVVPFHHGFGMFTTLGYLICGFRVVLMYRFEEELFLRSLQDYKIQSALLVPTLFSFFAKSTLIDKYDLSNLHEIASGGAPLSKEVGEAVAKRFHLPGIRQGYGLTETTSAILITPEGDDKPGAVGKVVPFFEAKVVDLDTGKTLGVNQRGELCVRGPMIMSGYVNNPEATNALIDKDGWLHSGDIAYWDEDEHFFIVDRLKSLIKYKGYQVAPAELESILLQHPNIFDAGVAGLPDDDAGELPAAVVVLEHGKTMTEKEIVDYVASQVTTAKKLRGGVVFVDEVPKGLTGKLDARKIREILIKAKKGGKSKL
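Purified P. pyralis luciferase, 10 nM final, with Km-level 10 uM D-luciferin and 10 uM ATP in 50 mM Tris acetate pH 7.5, 10 mM Mg acetate, 0.01% Tween-20, 0.05% BSA; 6-point qHTS titration about 60 µM downward; luminescence read.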
* marks the source's active call; other numbers are inactive results; ? = inconclusive; · = no result shown; [ ] = another dose, or the depositor's remark. The call rests on the fitted dose curve; in most records, active means well fitted curve in the direction sought with a large enough effect; inconclusive means small, poorly fitted or top-dose-only effect, or another doubt; inactive means no such curve, though single readings can be large; an effect the other way counts as inactive or inconclusive. Potency means the concentration at half of the fitted maximal effect.

SMILES	ELG1 genotoxic	SMN2 splice up	Rab9 prom act	NPC1 prom act	FLuc modulator
O=C(Nc1ccc(OCC(F)(F)C(F)F)cc1)c1ccncc1	-9%	-66%	-10%	-4%	-3%
CC(C)C(=O)Nc1ccc2nn(-c3ccc(F)cc3)nc2c1	?	·	0.089µM*	0.11µM*	0.85µM*
COc1cc(/C=N/NC(=O)/C(=C\c2ccc3c(c2)OCO3)NC(=O)c2ccccc2)ccc1O	0%	-9%	-2%	-1%	?
CCN(CC)C(=O)COc1ccc(/C(C)=N/NC(=O)c2ccccc2O)cc1	18%	-16%	?	13%	6.7µM*
C/C(=N\NC(=O)CNc1ccc(F)cc1)c1cc2ccccc2o1	-6%	-29%	3%	1%	?
COc1cccc(NC(=O)Nc2ccccc2SC)c1	15%	22%	15%	17%	17µM*
O=C(COc1ccc2c(c1)OCO2)Nc1nccs1	2.3µM*	·	0.45µM*	0.4µM*	1.7µM*
CCOc1ccc(CCNC(=O)CCc2c(C)nc3cc(-c4ccccc4OC)nn3c2C)cc1	·	-2%	·	·	?
COc1ccc(CNC(=O)c2cc(Nc3ccc(C)cc3C)nc3ccccc23)cc1	·	-11%	·	·	8.5µM*
COC(=O)c1ccccc1NC(=O)c1ccc2c(c1)CCN2S(=O)(=O)c1ccc(C)cc1	·	4%	·	·	-6%
O=C(CCCCl)Oc1ccc2cc(-c3ccc4ccccc4n3)c(=O)oc2c1	?	13µM*	?	?	?
CN(C)/C=N/C(=S)Nc1ccc(Cl)cc1	?	11µM*	?	30%	13µM*
O=C(Nc1nc2c(s1)CCCC2)c1cccs1	?	3.2µM*	0.71µM*	2.8µM*	1.1µM*
Cc1sc2nc(-c3ccccc3)[nH]c(=O)c2c1-c1ccccc1	6%	0%	-2%	-3%	-6%
Clc1ccc(C2=NNC(=NCc3ccccc3)SC2)cc1	3%	17%	?	?	17µM*
Cc1[nH]c2ccccc2c1/C=N/NC(=O)c1ccccc1	4%	·	-1%	0%	?
Cc1ccc(S(=O)(=O)N2CCOCC2)cc1C(=O)OCC(=O)c1ccc[nH]1	0%	·	-1%	-2%	1%
CCn1c(/C=N/c2nc3ccccc3n2C)nc2ccccc21	-2%	-6%	2%	-2%	-17%
COc1ccc(/C=C/C(=O)Nc2ccc(C)c(S(=O)(=O)N3CCOCC3)c2)cc1	-11%	·	·	·	·
COc1ccc(C(=O)Nc2cc(OCc3ccccc3)c(Cl)cc2Cl)cc1	-3%	-15%	0%	-3%	1%
O=C(O)c1ccc(CSc2nnc(COc3ccc(Cl)cc3Cl)o2)cc1	?	4%	21%	17%	19µM*
Cc1cccc(C)c1NC(=O)/C(C#N)=C/c1ccc(-c2ccc(C(=O)O)cc2)o1	?	·	2.5µM*	0.63µM*	12µM*
COc1cc(NC(=O)n2ncc3cc(Cl)ccc32)cc(OC)c1	?	·	?	18%	12µM*
COc1ccc(OC)c2sc(N3CCN(C(=O)c4ccc([N+](=O)[O-])s4)CC3)nc12	-13%	·	14%	10%	-5%
O=C(NNC1=NS(=O)(=O)c2ccccc21)c1ccccc1	6%	·	25%	29%	4.8µM*
SMILES	ELG1 genotoxic	SMN2 splice up	Rab9 prom act	NPC1 prom act	FLuc modulator
O=C(Cc1ccc(F)cc1)Nc1cccc(-c2cn3c(n2)SCC3)c1	0%	-46%	0%	0%	?
O=C(c1cc2cc([N+](=O)[O-])ccc2oc1=O)N1CCN(c2ncccn2)CC1	0%	-4%	-7%	0%	3%
O=C(CSc1nnc(-c2cccs2)o1)c1cccs1	?	-2%	2.8µM*	1.6µM*	9.5µM*
COc1ccccc1C(=O)N(C)c1nnc(-c2ccccc2)s1	5%	·	?	3.5µM*	19µM*
Cc1cccc(-c2ocnc2C(=O)Nc2ccccc2NC(=O)c2ccccn2)c1	-16%	·	0%	-1%	13µM*
COc1ccc(CCNC(=O)c2ccc3c(c2)CCN3S(=O)(=O)c2ccccc2)cc1OC	·	-28%	·	·	-7%
CSC1=NSC2=NC(=O)/C(=C\c3ccc(OC(=O)c4ccco4)cc3)C(=N)N12	?	·	1.6µM*	3.5µM*	19µM*
COC(=O)c1c(C)[nH]c(C=O)c1-c1ccccc1	?	·	?	27%	13µM*
CC(=O)c1c(C)nc(-c2ccc(Cl)cc2)nc1N=CN(C)C	9.2µM*	11µM*	2.8µM*	4µM*	?
COc1ccc(NC(=O)c2ccc(COc3ccccc3)o2)c(OC)c1	-3%	·	-3%	-2%	-8%
Cc1c(O)ccc(/C=N/Nc2nc(-c3cccnc3)nc3ccccc23)c1O	12%	·	25%	18%	3.4µM*
O=C(Cc1c(F)cccc1Cl)Nc1nc2ccccc2s1	9%	-6%	?	20%	27µM*
CN(C)c1ccc(N2CN=C3SCC(=O)N3C2)cc1	?	-12%	6%	15%	11µM*
CC(=O)Nc1cc(NC(C)=O)cc(-c2nc3ccccc3[nH]2)c1	3%	16%	-3%	-8%	-17%
CNc1nnc(CSc2nc3ccccc3s2)s1	?	?	?	24%	?
Cc1ccc(-n2nc(C)c(/C=N/NC(=O)c3cccnc3)c2Cl)cc1	-2%	13%	-1%	-3%	?
COCCNC(=O)CSc1nc(-c2ccccc2C)nc2c1c(=O)n(C)c(=O)n2C	·	·	·	·	5%
COc1cccc(/C=C2\SC(N3CCC(C)CC3)=NC2=O)c1OC	9%	·	4%	12%	17µM*
Cc1nc2sccn2c(=O)c1S(=O)(=O)Nc1cc(Cl)ccc1O	·	·	·	·	-2%
COc1cc(C2CC(=O)Nc3c2c(=O)[nH]c2nc4ccccc4n32)ccc1O (stereo not given)	·	-6%	·	·	-12%
COc1ccc(-c2cnc(-c3cccnc3)o2)cc1	·	11µM*	·	·	·
CCOc1ccc2nc(NC(=O)C3CCN(C(=O)c4ccco4)CC3)sc2c1	?	·	?	?	15µM*
O=c1c(-c2cc(-c3ccc(F)cc3)nc3c2COc2ccc(Cl)cc2-3)coc2ccc(F)cc12	·	3%	·	·	0%
COc1ccc(NC(=O)Nc2ccccc2OC)cc1	9.2µM*	?	?	?	8.5µM*
Nc1nnc(-c2cccnc2)s1	5%	?	2%	0%	1%
SMILES	ELG1 genotoxic	SMN2 splice up	Rab9 prom act	NPC1 prom act	FLuc modulator
CCN(C(=O)Cn1c(C(=O)OC)cc2sccc21)c1cccc(C)c1	·	-7%	·	·	-2%
COc1cc(O)c2c(=O)cc(-c3ccc(OC)c(-c4c(O)cc(O)c5c(=O)cc(-c6ccc(O)cc6)oc45)c3)oc2c1	·	5%	·	·	·
COc1ccc(-c2cc(C(=O)N3CCCCCC3)c3cc(C)ccc3n2)cc1	-3%	·	5%	-6%	12µM*
CCOc1cc(C(=S)N2CCCCC2)ccc1OCC(=O)NCc1ccccc1	1%	-26%	-6%	1%	17µM*
CC(C(=O)Nc1ccc(F)c(F)c1)N1CCN(C)CC1 (stereo not given)	0%	·	-3%[1.84 µM]	-2%	5%
Cc1nn(-c2ccccc2)c(Cl)c1/C=N/NC(=O)c1ccccc1NS(=O)(=O)c1cccs1	-2%	-36%	0%	0%	12µM*
COc1cc(CNc2ccc(NC(C)=O)cc2)ccc1OCc1ccccc1C	?	15%	?	13%	15µM*
